The whole screen tested about 340,000 compounds, of which about 2,100 (0.62%) were called active.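 Rule for the calls: active = first-screen hits whose inhibition reached a set limit at any dose in the follow-up dose series; inconclusive = inhibition above the set first-screen limit but never retested; inactive = the rest.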 The list is a sample of the results. Potency and affinity values are given separately.
target: Rac GTPase-activating protein 1 (Homo sapiens) (UniProt Q9H0H5); experiment: MgcRacGAP GTPase-activating activity inhibitors, confirmation, biochemical, ADP Hunter fluorescence, primary and confirmatory (AID 624330); settings: MgcRacGAP-stimulated Rac1 GTP hydrolysis, at 30 µM, stronger effect = higher value, GST-tagged Rac1 F28L mutant substrate;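 note: fluorescence reports GDP produced by GAP-driven GTP hydrolysis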
Sequence (Q9H0H5 whole entry, looked up): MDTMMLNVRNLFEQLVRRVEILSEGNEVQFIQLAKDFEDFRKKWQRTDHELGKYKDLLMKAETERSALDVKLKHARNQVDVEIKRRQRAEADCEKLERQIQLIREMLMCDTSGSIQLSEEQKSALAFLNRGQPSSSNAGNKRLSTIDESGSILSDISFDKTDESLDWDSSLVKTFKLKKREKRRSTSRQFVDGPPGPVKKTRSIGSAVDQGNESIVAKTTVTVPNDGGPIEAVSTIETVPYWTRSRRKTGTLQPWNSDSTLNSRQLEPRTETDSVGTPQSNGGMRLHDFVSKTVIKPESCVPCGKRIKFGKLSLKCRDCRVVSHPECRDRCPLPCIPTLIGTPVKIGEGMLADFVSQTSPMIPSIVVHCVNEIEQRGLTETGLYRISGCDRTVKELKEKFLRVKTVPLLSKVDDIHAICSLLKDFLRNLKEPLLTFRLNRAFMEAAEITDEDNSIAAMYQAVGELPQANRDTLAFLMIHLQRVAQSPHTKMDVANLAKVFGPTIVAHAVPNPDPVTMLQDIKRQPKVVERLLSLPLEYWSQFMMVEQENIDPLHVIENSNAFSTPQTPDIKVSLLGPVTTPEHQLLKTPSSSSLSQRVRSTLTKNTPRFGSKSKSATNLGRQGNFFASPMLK

inhibition, inactive:
O=C(Nc1ccccc1Cl)C1CCN(S(=O)(=O)c2cccc3nonc23)CC1 -1.65%
CCN(CC)c1ccc(CNc2ccc3c(c2)ncn3C(C)(C)C)cc1 6.25%
CCOc1ccc(/C=N/Nc2nc(=O)[nH]nc2C)cc1OC 7.43%
CCOc1cc(/C=N\Nc2nc(-c3ccc(C)cc3)c(NC(C)=O)s2)ccc1O 8.08%
CCOc1cc(/C=N/Nc2nncc(-c3ccccc3)n2)ccc1O 13.6%
CCOc1cc(/C=N/Nc2cc(C)nc(-n3nc(C)cc3C)n2)ccc1O 11.4%
C[C@H](CO)N1C[C@H](C)[C@@H](CN(C)C(=O)Nc2ccc(C(F)(F)F)cc2)Oc2ccc(NS(=O)(=O)c3cccs3)cc2C1=O 6.16%
CC(C)NC(=O)CCCc1cn(C)c2ccccc12 3.62%
COCCNC(=O)c1onc(CSc2ccccc2)c1C(=O)O 7.12%
COC(=O)c1ccc(CNC(=O)COC(=O)/C=C/c2cc(OC)c(OC)c(OC)c2)cc1 -11.7%
CCN(C(=O)COC(=O)/C=C/c1ccc(OC)c(OC)c1)c1c(N)n(Cc2ccccc2)c(=O)[nH]c1=O 4.28%
COc1cc(/C=C/C(=O)O)ccc1O 22.1%
COc1cc(/C=C/C(=O)OCC(=O)N(C)Cc2ccccc2)cc(OC)c1OC 5.49%
COc1ccc(/C=C/C(=O)OCC(=O)NCc2ccccc2)cc1OC -1.57%
CC(C)CN(C(=O)COC(=O)/C=C/c1ccc(Cl)c(Cl)c1)c1c(N)n(Cc2ccccc2)c(=O)[nH]c1=O 10.7%
COc1cc(/C=C/C(=O)OCC(=O)NCc2ccccc2OC)ccc1O -4.08%
COC(=O)c1ccc(CNC(=O)COC(=O)/C=C/c2ccc(OC)c(OC)c2)cc1 1.48%
CCOC(=O)C(Cc1c(F)cccc1Cl)c1ccnc2nc(N)nn12 (stereo unspecified) 7.53%
CCC(CC)CN1C(Nc2ccccc2)=NC[C@@H]1CC(C)C 7.15%
Cn1c(SCC(=O)NNC(=O)c2ccc(Br)cc2)nnc1-c1cccnc1 6.67%
CC1CN(CC(=O)NN=C(c2ccccc2)c2ccccc2)CC(C)O1 (stereo unspecified) 8.46%
Cc1cccc2sc(NC(=O)CSc3nc4ccccc4o3)nc12 7.18%
CC(Sc1ncnc2ccccc12)C(=O)Nc1ccc2c(c1)OCO2 (stereo unspecified) 5.78%
COc1ccc(OC(C)C(=O)N2CCN(c3ccccn3)CC2)cc1 (stereo unspecified) -1.84%
CC1CCCN(C(=O)COC(=O)CNS(=O)(=O)c2ccc3ccccc3c2)C1 (stereo unspecified) 11.5%
COc1ccc(/C=C/C(=O)OCC(=O)NCCCc2ccccc2)cc1OC 1.47%
COc1cc(/C=C/C(=O)OCC(=O)NCCCc2ccccc2)cc(OC)c1OC 2.15%
O=C(NCCc1c[nH]c2ccccc12)C(=O)NCC(c1ccco1)N1CCN(c2ccc(F)cc2)CC1 (stereo unspecified) 5.54%
C[C@@H]1CN([C@@H](C)CO)C(=O)c2cc(-c3ccccc3F)cnc2O[C@H]1CN(C)Cc1cccc(F)c1 5.55%
COc1cccc2c(C)c(C(=O)O)[nH]c12 7.15%
COc1ccc(OC)c2c(C)cc(C)nc12 4.59%
COc1ccc(N(CC(=O)Nc2ccc(OC)c(OC)c2)S(=O)(=O)c2ccccc2)cc1Cl 12.2%
CCc1ccc(CN2CCN(C(=O)c3cccc(OC)c3OC)CC2)cc1 23.3%
COc1ccc(C(=O)N2CCN(C(=O)Cc3ccccc3)CC2)cc1OC 3.19%
CCOC(=O)C1CCN(Cc2ccc(OCc3ccccc3)c(OC)c2)CC1 15.7%
COc1ccccc1C(=O)N1CCN(C2CCN(Cc3ccccc3)CC2)CC1 19.4%
COc1ccc(C(=O)N2CCN(C3CCC(c4ccccc4)CC3)CC2)cc1OC (stereo unspecified) 23.6%
COc1cc(OC)cc(C(=O)N2CCN(C3CCN(Cc4ccccc4)CC3)CC2)c1 29%
COc1cc(C(=O)N2CCN(CCCc3ccccc3)CC2)cc(OC)c1OC 15.2%
CCOC(=O)C1CCN(Cc2ccc(OC)c(OCc3ccccc3)c2)CC1 27.7%
CCn1c(Cc2cccs2)nnc1SCC(=O)Nc1ccc(OC)c(OC)c1 7.07%
O=C(CCCn1c(=O)oc2ccccc21)N1CCc2ccccc2C1 8.41%
O=C(CSc1nccc(=O)[nH]1)Nc1cccc2ccccc12 8.22%
Cc1cc(C)cc(NS(=O)(=O)c2ccc3[nH]c(=O)ccc3c2)c1 6.34%
CCCCN(C(=O)c1cccc(-c2ccc(OC(C)=O)cc2)c1)c1c(N)n(CCC)c(=O)[nH]c1=O 8.17%
CCc1c(C)c2ccc(O)c(CN(C)C)c2oc1=O 3.54%
CC(C)c1cc(C(F)(F)F)n2nc(C(=O)Nc3ccc(-n4cnnn4)cc3)cc2n1 0.65%
CCc1cc(C(=O)N2CCCC(CNC(=O)c3ccc(-c4ccccc4)cc3)C2)no1 (stereo unspecified) 1.46%
O=C(COC(=O)c1ccc(O)cc1O)Nc1cccc2ccccc12 4.44%
CC12CCC(=O)C=C1C(F)CC1C2C(O)CC2(C)C1CCC2(O)C(=O)CO (stereo unspecified) -2.17%
Oc1ccccc1C1Nc2cccc3cccc(c23)N1 26.2%
COc1ccc(C2Nc3cccc4cccc(c34)N2)cc1 16%
COc1cc(C2Nc3cccc4cccc(c34)N2)cc(OC)c1O 12.2%
COc1ccc(Br)cc1C1Nc2cccc3cccc(c23)N1 13.1%
O=C(Oc1cccc2cccnc12)c1ccco1 12.4%
COCC(=O)N(Cc1cc2cc(C)ccc2[nH]c1=O)c1ccc(C)c(C)c1 16.2%
O=[N+]([O-])c1ccc(Cl)c(S(=O)(=O)/N=C(/c2ccccc2)N2CCOCC2)c1 2.34%
Cc1ccccc1C(=O)N1CCC(C(=O)NCc2ccc(Cl)cc2)CC1 8.11%
CC(OC(=O)CC1CCCCC1)C(=O)Nc1ccc(S(N)(=O)=O)cc1 (stereo unspecified) 1.14%
Cc1cc(C)c(C)c(S(=O)(=O)Nc2ccc(C(N)=O)cc2)c1C 13.9%
Cc1cc(C)c(C)c(S(=O)(=O)Nc2ccc(OCC(=O)O)cc2)c1C -3.75%
Cc1cc(C)c(S(=O)(=O)Nc2ccccc2)c(C)c1 -2.09%
CC(=O)c1ccc(NS(=O)(=O)c2c(C)cc(C)cc2C)cc1 2%
O=C(NC1CC1)c1ccc(CN(c2ccccc2)S(=O)(=O)c2ccccc2)cc1 5.44%
O=C(Nc1cccc(-c2ccc(N3CCOCC3)nn2)c1)c1ccc(Cl)cc1 3.67%
CCc1c(C)nc(SCC(=O)N2CCN(c3ccccc3)CC2)[nH]c1=O 13%
Cc1ccc(N=Cc2cc(Cc3ccccc3Cl)cc([N+](=O)[O-])c2O)c(O)c1 20.2%
O=[N+]([O-])c1cc(Cc2ccccc2)cc(C=Nc2ccc(N3CCOCC3)cc2)c1O 27.8%
O=C(COC(=O)c1cnccn1)NCCc1ccc(Cl)cc1 8.82%
CCOc1ccc(C(=O)NNC(=O)C2CC(=O)N(c3ccc(C)cc3)C2)cc1 (stereo unspecified) 5.17%
O=C(O)c1ccc(/C=N/Nc2ncc(Cl)cc2Cl)cc1 2.45%
Clc1cnc(N/N=C/c2ccncc2)c(Cl)c1 3.41%
Fc1ccc(/C=N/Nc2nccnc2Cl)cc1 15.7%
Oc1ccc(/C=N/Nc2ccnc3cc(Cl)ccc23)c(O)c1 17.9%
Oc1ccccc1/C=N/Nc1nccnc1Cl 5.4%
Clc1nccnc1N/N=C/c1ccc(Br)cc1 13.4%
CCC(NC(=O)c1ccccc1NC(=O)C(C)(C)C)C(=O)N1CCCC1 (stereo unspecified) 7.5%
CCN(C(=O)CSc1nc2cc(S(=O)(=O)N(CC)CC)ccc2n1CC)C1CCS(=O)(=O)C1 (stereo unspecified) 0.8%
COCCN(C(=O)c1cccc(-n2cnnn2)c1)c1c(N)n(CC(C)C)c(=O)[nH]c1=O 5.99%
CCc1cc(C(=O)N2CCN(S(=O)(=O)c3ccc(Cl)cc3)CC2)sc1C 1.55%
O=C(c1cc(S(=O)(=O)N2CCCCC2)ccc1N1CCOCC1)N1CCN(Cc2ccccc2)CC1 7.61%
NC(=S)NNC(=O)[C@@H]1CCCC[C@@H]1C(=O)O 11.2%
C=CCOc1cccc(/C=N/NC(=O)CN2CCCCC2)c1 8.26%
O=C(C[C@H]1C/C=C\C[C@@H](Cc2ccc(F)cc2)C(=O)OC[C@H]2CCCN2C1=O)N[C@@H](CO)Cc1ccccc1 4.35%
CC(NC(=O)c1cccc(C(F)(F)F)c1)C1CCCO1 (stereo unspecified) 6.29%
COc1ccc(-c2cc(=O)c3c(O)cc(OC4OC(COC5OC(C)C(O)C(O)C5O)C(O)C(O)C4O)cc3o2)cc1O (stereo unspecified) 4.67%
O=c1cc(-c2ccc(O)cc2)oc2cc(O)c(C3OC(CO)C(O)C(O)C3O)c(O)c12 (stereo unspecified) 12.2%
O=c1c2cc(O)c(O)cc2oc2cc(O)c(C3OC(CO)C(O)C(O)C3O)c(O)c12 (stereo unspecified) 23.9%
CC1OC(OCC2OC(Oc3c(-c4ccc(O)cc4)oc4cc(O)cc(O)c4c3=O)C(O)C(O)C2O)C(O)C(O)C1O (stereo unspecified) 7.46%
O=c1cc(-c2ccc(O)cc2)oc2c([C@@H]3O[C@H](CO)[C@@H](O)[C@H](O)[C@H]3O)c(O)c([C@@H]3O[C@H](CO)[C@@H](O)[C@H](O)[C@H]3O)c(O)c12 5.95%
O=c1cc(-c2ccc(O)cc2)oc2cc(O)c([C@@H]3O[C@H](CO)[C@@H](O)[C@H](O)[C@H]3O)c(O)c12 4.21%

— PubChem BioAssay AID624330 (Southern Research Specialized Biocontainment Screening …, 2012)
